In all, about 31,000 sequences went through this assay and about 1,400 (4.5%) were called active.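 How the source made its calls: active means median seed-adjusted z-score above 1 or below -1; inactive means the rest.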 Shown is part of a subset that was picked to be rich in actives.
Experiment: Novel Modifiers of Survival Motor Neuron (SMN) Protein: Gene Identification via Genome-wide siRNA Screen;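 further: luminescence tracks full-length SMN protein made from the SMN2 reporter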
Conditions: HEK293T SMN2-luciferase reporter, siRNA knockdown, 72 h; actives lie on both sides
Method in brief: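 Steps: spot 1 pmol siRNA, add Lipofectamine RNAiMax in serum-free DMEM, seed HEK293T SMN2–luciferase reporter cells; incubate 72 h at 37 °C; add ONE-Glo; normalize luminescence to control siRNA, log10, MAD. Candidates: |MAD| > 1.0.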
With AAGUCUCAUUCGUGGUUGATT against ST6GALNAC6 the median seed-adjusted z-score was 0.367 (inactive).
In the case of GGAACAUCUUUGUACCUAUTT against NARG1, the median seed-adjusted z-score is reported as -1.02 (active).
For GGCACUAUUCUGCUAAGAATT against RAPGEF5, the median seed-adjusted z-score was 0.529 (inactive).
For CACUAUCUAUUCCACCUUUTT against HTR1A, the median seed-adjusted z-score was 0 (inactive).
With CUACUGUCCUGAUGUAUCATT against MYF5 the median seed-adjusted z-score was -0.786 (inactive).
In the case of UCUGCUAACCUGAAAGUAATT against CARD8, the median seed-adjusted z-score is reported as 0.115 (inactive).
In the case of CCCUUUUCGUGGUCUAUGATT against LCMT2, the median seed-adjusted z-score is reported as -0.0205 (inactive).
With CAGUCUUCAUUGCUACUAATT against NFE2L2 the median seed-adjusted z-score was -0.596 (inactive).
With GGCUAACUAUUUUGUCAGATT against ABHD7 the median seed-adjusted z-score was -0.301 (inactive).
With ACUACCUUCUCAUCAAGGATT against CCL19 the median seed-adjusted z-score was 0.0364 (inactive).
With GCAUUGGUCUAGAGCUUUATT against SCPEP1 the median seed-adjusted z-score was -0.99 (inactive).
For GAAAUACCCUAUUACCAAATT against MED26, the median seed-adjusted z-score was -1.86 (active).
With GGAGCUUCAGGUUGUCCGATT against RPUSD3 the median seed-adjusted z-score was 0.303 (inactive).
For CACCUACGAUAGCUACUAUTT against NKTR, the median seed-adjusted z-score was -1.1 (active).
With CCAUCCUUCAGGCGAAUUATT against ACTR8 the median seed-adjusted z-score was -0.366 (inactive).
With CGGUAUCAUUACUGGAUAATT against LNPEP the median seed-adjusted z-score was -0.386 (inactive).
For GCAACUCAAAGGUGAUAAATT against CCNK, the median seed-adjusted z-score was -0.717 (inactive).
For GGUCGAAUGAUAAGGUGUATT against PTK2, the median seed-adjusted z-score was -0.0806 (inactive).
With UCACGUAGAGUCAUAUUUATT against HNRPA1P4 the median seed-adjusted z-score was -0.906 (inactive).
For GGUUUGUGGUGGAAGAUUATT against PLCD3, the median seed-adjusted z-score was 0.228 (inactive).
In the case of CCUUCUCAAUGGAUUCCAATT against VN1R1, the median seed-adjusted z-score is reported as 0.531 (inactive).
For CAAGGUAGCUCAGCACUGATT against PEX6, the median seed-adjusted z-score was -0.281 (inactive).
In the case of CUUUGUCUAUGUCACCAUUTT against IMP5, the median seed-adjusted z-score is reported as 0.559 (inactive).
In the case of CCAUCAUGAUGCUAGCUAUTT against AP3B2, the median seed-adjusted z-score is reported as -2.45 (active).
For GGAUAUCAAUUAUUACGCUTT against LIFR, the median seed-adjusted z-score was 0.031 (inactive).
For CGGAUAUUCCUGAACGCAATT against MARK3, the median seed-adjusted z-score was 0.271 (inactive).
With GGAGCUCACUGACGAGAAUTT against POLR2C the median seed-adjusted z-score was -2.95 (active).
For GAUGAGACUUUGACUAUAATT against FGD6, the median seed-adjusted z-score was 0.536 (inactive).
In the case of ACCUUGGUGUUGGACCUCATT against RNF26, the median seed-adjusted z-score is reported as 0.359 (inactive).
With GCCUUCUUCUUAUGCAAGATT against ACTL6B the median seed-adjusted z-score was 0.0703 (inactive).
In the case of GGAUAUAAUGAGAUAUGUUTT against ETF1, the median seed-adjusted z-score is reported as -1.12 (active).
For CCAGACAGGAGGAACCAUATT against HDAC11, the median seed-adjusted z-score was 0.259 (inactive).
With CAGUCUUACUGGGAACAAUTT against TGDS the median seed-adjusted z-score was -0.196 (inactive).
For GGAUGUGGGUUUACUCUUUTT against SLC1A5, the median seed-adjusted z-score was -0.104 (inactive).
With GCAUCUAAAGAGCUACAGATT against ZNF584 the median seed-adjusted z-score was 0.172 (inactive).
With CAGUCUUUAUGCAAUGGAATT against TYR the median seed-adjusted z-score was 0.131 (inactive).
With CGAUGAACAUGUUAGACAUTT against AZIN1 the median seed-adjusted z-score was -1.14 (active).
In the case of AAAGAAUCAUUGUGAAAGATT against PARVA, the median seed-adjusted z-score is reported as 0.0852 (inactive).
With CCACCUUGCAGAAAACCGATT against ITPR3 the median seed-adjusted z-score was -1.28 (active).
With CUCUUAUGUUGGAUAUGUATT against USP14 the median seed-adjusted z-score was 0 (inactive).
In the case of GCUCAGCUCUGGUACUUUATT against GTF2H4, the median seed-adjusted z-score is reported as -0.261 (inactive).
In the case of CCAAAAUGUUUCAUCCAAATT against UBE2B, the median seed-adjusted z-score is reported as 0.333 (inactive).
For GAGGUUUUAUAUAACCGAUTT against SMC6, the median seed-adjusted z-score was 0.227 (inactive).
With GGCUUCUUCUCGUGCAUCATT against KCNK3 the median seed-adjusted z-score was 0 (inactive).
For GCCUCAUACCAUUCCAUAUTT against MEP1B, the median seed-adjusted z-score was 1.46 (active).
For CACUUUUUAUAUUUACGUATT against TSPAN4, the median seed-adjusted z-score was 0.417 (inactive).
For GGAUCACUCUAACAUCGGATT against PDE1C, the median seed-adjusted z-score was 0.157 (inactive).
With GAAGAUGUAUGGAAUUCUUTT against DARC the median seed-adjusted z-score was 0.0814 (inactive).
For CAGAAGUUCUCAGACCUAATT against ZNF721, the median seed-adjusted z-score was 0.404 (inactive).
With CUAUGAUUAUAGCCGGGUATT against PTPN22 the median seed-adjusted z-score was -0.0843 (inactive).
For CUUCCACCCGAGUACCUUUTT against HDAC10, the median seed-adjusted z-score was -0.165 (inactive).
For GCGAAUUCAUAAGUCCAUUTT against MTMR9, the median seed-adjusted z-score was 0.133 (inactive).
With AGCUGAAAAUUGAGAACAATT against TBX4 the median seed-adjusted z-score was 0.968 (inactive).
For CGGGUAUGUUGAUAGCAUATT against FAM12B, the median seed-adjusted z-score was 0.312 (inactive).

From PubChem BioAssay AID1347426 (Functional Genomics Laboratory (NCATS/FGL), 2020)
